Results taken from the supplement of paper PMC6555819.

What follows are sequences tested on VDR:RXRa (NR concentration 270 nM, RXRa partner concentration 90 nM) (assay: PBM binding z-score (relative to random genomic background probes); higher = stronger binding; sequences stand for … in GC…GCGATTGACAGCGTAGAATGAAGG).
Procedure: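 Protein-binding microarray (Agilent 4x180K custom design, double-stranded 60-nt probes: 5' GC cap, 34-nt variable region, 24-nt constant primer region; full probe sequence given). Purified or IVT nuclear receptor:RXRα heterodimers (3:1 NR:RXRα, mostly 270:90 nM) or homodimers were incubated for 1 h in PBS with 2% milk and no ligand, then detected with Alexa488 antibodies. Fluorescence from o1-orientation probes (~5 replicates averaged) was converted to z-scores against 500 random hg19 background probes. Variable regions are seed direct-repeat (DR0–DR5) sites, all their single-nucleotide variants and half-site ablations.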
CAAACCAGGTCAAGGTCAAAGTCGGTTTGTGCCA showed a PBM binding z-score of 5.66.
CCTCGGAGGACAGAAGGTGAGAGCTGTCCGCTTT was tested, and the PBM binding z-score was -0.483.
Work on CGTTACGGGTCACGAGGTTATAGCACGACGAGCG yielded a PBM binding z-score of 5.35.
With TATATTAGTTGAAGGGCAACCGACGAGTCCGTTT the PBM binding z-score was 0.939.
CTCGAAAGGTCGGGCTCAGGTGAGTATACCAAAC gave a PBM binding z-score of 1.5.
Work on GCGACTGGGGCATCAGCAGGTTACCACAACTTAA yielded a PBM binding z-score of -0.211.
Work on CCTGCTAGGTCAATGGCCAGCTAAAGCAGCTCGC yielded a PBM binding z-score of 0.561.
With TCTTGTAGATCAATAGAGGTGAAGAAAGTGCGCT the PBM binding z-score was 0.991.
AGAATGAGTTTATACGTAGATCAGGGAAGAAAGT showed a PBM binding z-score of 1.71.
In the case of ATCTCTAGGTAACCAAGTTCAGTGCATGCCGAAC, the PBM binding z-score is reported as 4.21.
TCTATTATTTGATTAGGGCAACCGAAACAGCGGA gave a PBM binding z-score of 0.857.
ACGAGTTGGTCAGCTGAGGTCACACACAATTCGG was tested, and the PBM binding z-score was 4.62.
CCTTACGGATCACGAGGTTATAGCACGACGAGCG was tested, and the PBM binding z-score was 1.05.
Sequence TCATATAGGTAAATGCTAGGTGAAAGCCCGATCT has a PBM binding z-score of 0.543.
AGCATGAGGTTAAGATCAGGGAAACAGAATACAT gave a PBM binding z-score of 1.36.
TCTTGAAGATCAAGCAGGTTAAGAAAGCCTGAGT showed a PBM binding z-score of 0.401.
In the case of ATCGACAGGTCGACGAGGTGAGTATACACCGTTT, the PBM binding z-score is reported as 2.85.
With CCGACTGGGGCATAAGGTTACCATCAGCCAGCCC the PBM binding z-score was -0.0341.
Work on CAAACTAGGTCACGAAAGGTCTAAGTCGAATGAC yielded a PBM binding z-score of 3.75.
Work on CCTTACGGATCAAGGTTATAGCACGGGTGGTACG yielded a PBM binding z-score of 0.474.
CCAGACAGGTGAAAGCTAACTCAGTCTGGTACGC showed a PBM binding z-score of -0.274.
In the case of ATCTCTAGGTAAAAGTTCACTGAATCCCGAGGAT, the PBM binding z-score is reported as 2.58.
Sequence CAAACTAGGTCACGAAAGGTCGAAGTCGAATGAC has a PBM binding z-score of 5.72.
Work on TCATATAGGTAATACAGGTGAAATTCGGCATCTA yielded a PBM binding z-score of 1.12.
In the case of CCTTACGGGTCACTGACAGGTTATACCATTTGGA, the PBM binding z-score is reported as 3.9.
ACTAGCAGGCTAAGTTTGGGTCACTCAAACAAAG gave a PBM binding z-score of 0.216.
With TCTATTAGTTGATTAGGGCACCCGAAACAGCGGA the PBM binding z-score was 0.698.
In the case of GAGACTGGGGCATCAGCAGGTTACCATAACTTAA, the PBM binding z-score is reported as 0.317.
Sequence TCAGACAGGTGAAGGTAACTGAGGTACGCAGTCG has a PBM binding z-score of 0.737.
CCTACTGGGCCACAAAGGTCATTGATGCCGATAA showed a PBM binding z-score of 5.28.
For TGAATGCGGTTATAAGATCAGGGAACGTTGCAAA, the PBM binding z-score was -0.0836.
In the case of TCTCTGAGGACACGAAGGTCAGAGCTTTCCAGAG, the PBM binding z-score is reported as 2.6.
For GATACAGGGTCAGCTAGAGGCCAAAGTATGGAAA, the PBM binding z-score was 4.26.
Work on ATCGAAAGGCCGAGGTGAGTATAGAGAAAGGGAA yielded a PBM binding z-score of -0.47.
ACAGACAGGTGAGTGAAGATAACTCAGCTGGACG gave a PBM binding z-score of -0.413.
In the case of AGAATGAGGTTATTAAGAACAGGGAATTGCGGTC, the PBM binding z-score is reported as 1.83.
Sequence CCTAGCAGGGCAATCTGGGTCACTCAAGGCTTGA has a PBM binding z-score of 1.08.
GGGACGAGGGCAAAGTTGATAGCATCTGTCGACG gave a PBM binding z-score of 1.47.
Sequence CCTATTAGTTGACAATAAGGGCAACCGAAGCTCG has a PBM binding z-score of 1.09.
Sequence GCGACTGGGGCATCAGCAGGTTACCATGACTTAA has a PBM binding z-score of -0.443.
